Bioassay records: PubChem BioAssay, National Center for Advancing Translational Sciences (NCATS)
Rows were chosen to be rich in hits. Some 1.8% of all compounds tested hit in one or more screens of this group.
KCNH2 3.1 block – blocks the human KCNH2 3.1 channel isoform; U2OS KCNH2 3.1, thallium flux FluxOr; active compounds read low; activity change, % (tested at about 1.8 µM); 340,000 tested, 0.95% active;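 active = maximum activity change below -70%; inconclusive = maximum activity change from -70% to -50%; inactive = maximum activity change above -50%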;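 also: thallium influx rate constant from kinetic fluorescence after stimulation buffer; % is scaled to controls: 0 for no effect and ±100 for the full control effect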
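Normalized rate constant (relative to positive and negative DMSO controls) derived from a 2 min kinetic fluorescence read after stimulation; U2OS cells expressing the 3.1 isoform via virus at 1.77 x 10^8 /mL.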
ALOX12 inh – ALOX12 (human) lipoxygenase inhibition; P18054; purified 12hLO, xylenol orange hydroperoxide absorbance; Potency, µM (highest dose often 108 µM), for inactives: at the top dose activity change, negative = inhibition, actives largely listed as inhibitors; 580,000 tested, 1.1% active; also: potency is read from the fitted curve at half-maximal effect; % is scaled to controls: 0 for no effect and ±100 for the full control effect
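Hydroperoxide product was detected by ferrous iron/xylenol orange as the 573 to 405 nm absorbance ratio. Arachidonic acid at 40 uM (final) was turned over for 30 min at room temperature by 150 nM human 12hLO, pH 7.0 Hepes buffer, after 15 min compound preincubation.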
KCNH2 WT inh – blocks the wildtype human KCNH2 potassium channel | Q12809 | U2OS, BacMam KCNH2, thallium flux FluxOr; active compounds read low | activity change, % at 1.84 µM | 340,000 tested, 0.37% active | AID 720551;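 active = maximum activity change below -70%; inconclusive = maximum activity change between -70% and -50%; inactive = maximum activity change above -50%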; also: % is scaled to controls: 0 for no effect and ±100 for the full control effect
Target sequence (Q12809 whole entry, looked up): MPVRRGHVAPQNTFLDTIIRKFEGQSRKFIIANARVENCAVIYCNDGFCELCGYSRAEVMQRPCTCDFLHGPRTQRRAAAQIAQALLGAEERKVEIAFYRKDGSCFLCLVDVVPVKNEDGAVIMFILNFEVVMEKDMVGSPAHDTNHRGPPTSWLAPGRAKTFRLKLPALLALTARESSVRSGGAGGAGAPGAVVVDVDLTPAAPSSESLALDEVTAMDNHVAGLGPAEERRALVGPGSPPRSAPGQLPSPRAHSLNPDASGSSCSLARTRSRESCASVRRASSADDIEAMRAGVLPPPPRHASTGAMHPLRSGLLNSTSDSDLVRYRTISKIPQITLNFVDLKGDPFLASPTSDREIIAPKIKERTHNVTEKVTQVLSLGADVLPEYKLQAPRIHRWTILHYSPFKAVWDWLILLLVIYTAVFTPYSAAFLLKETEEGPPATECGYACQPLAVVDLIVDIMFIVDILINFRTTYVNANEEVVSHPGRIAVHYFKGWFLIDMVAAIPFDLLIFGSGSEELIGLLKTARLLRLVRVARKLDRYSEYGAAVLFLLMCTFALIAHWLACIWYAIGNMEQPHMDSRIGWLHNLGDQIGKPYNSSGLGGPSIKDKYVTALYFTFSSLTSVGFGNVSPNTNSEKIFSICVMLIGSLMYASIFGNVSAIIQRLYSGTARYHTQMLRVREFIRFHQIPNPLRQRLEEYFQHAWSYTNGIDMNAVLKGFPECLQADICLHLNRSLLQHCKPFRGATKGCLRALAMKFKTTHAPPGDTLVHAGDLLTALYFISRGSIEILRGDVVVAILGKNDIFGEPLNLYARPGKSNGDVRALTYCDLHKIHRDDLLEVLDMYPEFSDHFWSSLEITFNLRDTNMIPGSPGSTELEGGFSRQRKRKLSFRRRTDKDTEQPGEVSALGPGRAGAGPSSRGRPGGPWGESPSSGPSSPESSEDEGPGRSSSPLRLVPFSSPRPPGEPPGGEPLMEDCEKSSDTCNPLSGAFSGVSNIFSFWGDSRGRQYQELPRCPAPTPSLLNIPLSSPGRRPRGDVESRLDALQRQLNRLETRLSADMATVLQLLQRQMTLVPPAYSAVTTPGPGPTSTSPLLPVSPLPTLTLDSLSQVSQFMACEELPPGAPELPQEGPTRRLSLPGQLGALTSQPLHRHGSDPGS
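U2OS cells were transduced with wild-type KCNH2 virus (2.03 x 10^8 / mL) for 4 h at room temperature, then cultured overnight at 37 C. Thallium flux was read with FluxOr dye. Rate constants were normalized to DMSO controls.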
AT treatment – candidate therapy for ataxia-telangiectasia; AID 485349; Potency, µM (highest dose often 57.5 µM), inactives show top-dose activation, usual class: activators; 320,000 tested, 0.19% active; F2112 A-T fibroblasts, KAP-1 phosphorylation AlphaLISA; neocarzinostatin DNA damage 30 min before lysis; also: potency is read from the fitted curve at half-maximal effect; % of control where 0% means no effect; nearly all actives have a fitted effect of over 45% in size
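ATM-like activity read as KAP-1 phosphorylation via AlphaLISA donor/acceptor antibody pairs after lysis and 6 hr at 25C. Cells were ATM-null patient fibroblasts (F2112, hTERT), dosed 60 min, then exposed to the DSB inducer NCS for 30 min.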
The depositor's hits bear a star; ? = inconclusive; nt = no result given; [ ] = remark or other dose. Unless noted, calls follow the shape of the dose curve; as a rule, active = well fitted curve in the direction sought with a large enough effect; inconclusive = small, poorly fitted or top-dose-only effect, or another doubt; inactive = no such curve, though single readings can be large; an effect the other way counts as inactive or inconclusive.

SMILES	KCNH2 3.1 block	ALOX12 inh	KCNH2 WT inh	AT treatment
Cc1ccc(-n2c(C3CCN(C(=O)c4ccc(C)nc4)CC3)n[nH]c2=O)cc1	nt	1%	nt	nt
Cc1nc2ccccc2n1Cc1cc(C(=O)N2CCCC2)no1	nt	26%	nt	nt
COc1ccc(N/C=C2\C(=O)CCc3c2oc2cc(Cl)c(O)c(Cl)c32)cc1	-13	6.3µM*	-5	-3%
Oc1c(C=Nc2ccccc2)sc(=S)n1Cc1ccccc1	-2	8.9µM*	-8	-1%
CCN1CCN(C(c2cccs2)C(C)NS(=O)(=O)c2ccc(C)cc2)CC1 (stereo unspecified)	-76*	?	nt	6%
COc1cc(CN2CCc3ccc(NC(=O)CCc4ccccc4OC)cc3C2)ccc1O	-22	-25%	23	-3%
Cc1cc(C)nc(SCNC(=O)c2ccc(Cl)cc2)n1	-101*	26%	-9	3%
COc1ccc(-c2nccn3cc(C(=O)NCc4nc5ccccc5n4C)nc23)cc1	nt	-8%	nt	nt
O=C(C1CCN(CCCc2ccccc2)CC1)N(CCc1ccccc1)Cc1ccccc1	-110*	?	-89*	-4%
FC(F)(F)c1ccc(-c2noc(CN3CCCN(C4CCCCC4)CC3)n2)cc1	-94*	?	-45	2%
C/C(=N\N(Cc1ccccc1)c1ccccc1)c1cccnc1	-16	?	-18	-23%
O=C(CCC(=O)N1CCN(c2ccc(F)cc2)CC1)c1ccc(F)cc1	-8	-12%	0	-7%
Cc1cc2oc(=O)cc(CN3CCCCCC3)c2cc1C(C)C	nt	18µM*	nt	nt
CC(C)(C)C(=O)/C(C#N)=C\c1ccc(C#N)cc1	nt	-42%	nt	nt
CN1C(=O)C(C)(C)N(C(=O)c2cccc([N+](=O)[O-])c2)c2ccccc21	-100*	8%	0	0%
COCCn1cnnc1SCc1csc(-c2cc(Br)ccc2OC)n1	nt	16µM*	nt	nt
COc1ccccc1C1(O)CCN(CC(=O)Nc2nc(-c3ccccc3)cs2)CC1	-86*	1%	7	-3%[11.5 µM]
Cc1cccc(-n2c(N)cc(=O)nc2SCC(=O)Nc2ccccc2)c1	-179*	3%	-144*	nt
CN=c1scc(-c2ccc(F)cc2)n1/N=C/c1ccc(O)c(O)c1	-1	45µM*	1	-1%
Cc1ccc(C(=O)N2CCCCCCN(C)C(=O)[C@@H]3CCC[C@@H]32)s1	nt	32%	nt	nt
COc1ccc(-n2ncc3c(NCCC4=CCCCC4)ncnc32)cc1	nt	3.5µM*	nt	nt
CCCCNC(=S)N/N=C/C1=CCC2CC1C2(C)C (stereo unspecified)	-3	?	23	6%
Brc1ccccc1-c1nc(-c2ccccn2)no1	nt	14µM*	nt	nt
O=C(c1cc(-c2ccc(Cl)cc2)n(-c2ccc(Cl)cc2)n1)N1CCOCC1	-98*	?	-70*	2%
O=C(NC(=S)Nc1ccccc1N1CCOCC1)c1ccc(-c2ccccc2F)o1	-2	25µM*	-5	1%
SMILES	KCNH2 3.1 block	ALOX12 inh	KCNH2 WT inh	AT treatment
COc1ccc(C(C)C)cc1CN1CCCC(CNC(C)=O)C1 (stereo unspecified)	nt	26%	nt	nt
N#Cc1ccnc(-c2nnc3ccc(NCc4cnccn4)nn23)c1	nt	40%[176 µM]	nt	nt
COc1ccc(NC(=O)c2ccc(-c3ccccc3)cc2)cc1NS(=O)(=O)c1ccc(F)cc1	-77*	-12%	-2	-2%
Cc1ccc(S(=O)(=O)C=CS(=O)(=O)c2ccc(C)cc2)cc1	-50	8.9µM*	13	nt
O=c1cc(O)nc(SCc2ccccc2)n1-c1ccc(Cl)cc1	5	45µM*	5	-4%
O=S1(=O)NC2(CCCN(Cc3ccc(Cl)cc3)C2)COc2ccccc21 (stereo unspecified)	nt	2%[6.33 µM]	nt	nt
Cc1nc(N2CCN(Cc3ccc4c(c3)OCO4)CC2)c2cc(-c3ccccc3)sc2n1	-21	1%	13	0%
N#C/C(=C\c1cccc([N+](=O)[O-])c1)c1ccc([N+](=O)[O-])cc1	nt	-8%	nt	nt
CC(=O)Nc1ccc(S(=O)(=O)Nc2nc3ccccc3nc2Nc2cccc(C)c2)cc1	nt	-5%	nt	nt
Cc1ccc(C(=O)N/C(=C\c2ccccc2)C(=O)NCc2ccncc2)cc1	-15	-10%	41	13%
CN(CC(=O)Nc1ccc(F)cc1)Cc1nc2ccccc2c(=O)[nH]1	nt	45%	nt	nt
COc1ccc(-c2cc(-c3nc4ccccn4c3NCc3ccccc3)ccc2OC)cc1	-101*	-18%	-99*	10%
Cc1ccc(NC(=O)CSc2nc(O)cc(=O)n2-c2ccc(C)cc2)cc1	9	2.2µM*	10	10%
Cn1ccnc1C(=O)NCC(=O)N1CCCCCCNC(=O)CC1c1ccccc1 (stereo unspecified)	nt	71%	nt	nt
Cc1ccc(C(=O)C(C)OC(=O)C23CC4CC(CC(O)(C4)C2)C3)cc1 (stereo unspecified)	nt	-20%	nt	nt
CC(=O)Nc1ccc(S(=O)(=O)NCC2CCC(C(=O)NCc3ccccc3)CC2)cc1 (stereo unspecified)	-4	9%	nt	0%
O=C(NC(=S)NCc1ccco1)c1ccc([N+](=O)[O-])cc1	5	-15%	3	13%
O=C(CSc1nnc(-c2cccnc2)n1C1CC1)c1cc2cc(Cl)ccc2o1	nt	25µM*	nt	nt
CC1(C)CC2(CC(c3ccccc3)Oc3cc(O)ccc32)NC(=O)N1 (stereo unspecified)	nt	-13%	nt	-2%
CCC(C)Sc1ccc(-c2nc3ccc(C)cn3c2NCc2ccccc2)cc1OC (stereo unspecified)	-47	nt	0	?
COc1ccccc1/C=C/C=N/NC(=O)c1ccc(=O)n(C)c1	-93*	23%	-8	-4%
c1ccc(Nc2c3c(nc4ccccc24)CCC3)cc1	-7	-28%	9	6%
CCCCNC(=O)c1cccc(C(=O)NCCCC)n1	nt	33%	nt	nt
Cc1ccc(O)c(NC(=O)CSc2ccc(Cl)cc2)c1	-105*	-15%	-12	8%
C#CCN(C[C@@H]1[C@@H](OC(=O)Nc2cccs2)[C@@H](OC(=O)Nc2cccs2)Cn2c(=O)n(CCCCCC)c(=O)n21)S(=O)(=O)c1ccc(C)cc1	-4	10µM*	-17	nt
SMILES	KCNH2 3.1 block	ALOX12 inh	KCNH2 WT inh	AT treatment
CC(O)CNCCNCc1c(OCc2ccccc2)ccc2ccccc12 (stereo unspecified)	-19	4%	29	10%
O=C(NCc1ccccc1)C1CN(S(=O)(=O)c2cccnc2)CC12CCCCC2 (stereo unspecified)	nt	4%	nt	nt
Cc1ccc(C)c(OCn2ccc(C(=O)NCc3cn(C)nc3C)n2)c1	nt	-31%	nt	nt
O=C(CSc1ncccc1-c1nc2ccccc2[nH]1)NCc1ccco1	13	14µM*	-5	-5%
COC(=O)c1ccc2nc(-c3ccccc3)c(Cc3ccccc3)n2c1	nt	0%	nt	nt
O=C(Nc1c(-c2ccc3c(c2)OCO3)[nH][nH]c1=O)c1ccccc1	nt	28µM*	nt	nt
Cc1cc(Cl)ccc1-c1nc(NC(C)C)nc2ccsc12	nt	-9%	nt	nt
O=C1NCCCN1C1CCN(Cc2cccc(OC(F)(F)F)c2)CC1	nt	5%[176 µM]	nt	nt
O=C(O)c1ccc(Nc2c3ccccc3nc3ccccc23)cc1	0	?	-5	28µM*
